Test results published in PubChem BioAssay (Tox21).
Records with an inconclusive call do not appear. A call without a number means that no potency is given here. Calls of active or inactive are those of the source. Unless noted, the call rests on the fitted dose curve; in most records, active means well fitted curve in the direction sought with a large enough effect in the repeat runs; inconclusive means weak or mixed curves; inactive means no such curve, though single readings can be large; an effect the other way counts as inactive or inconclusive.

Key:
[1] = qHTS assay to identify small molecule antagonists of the peroxisome proliferator-activated receptor delta (PPARd) signaling pathway - cell viability counter screen (AID 743213); further: nearly all actives have a fitted effect of over 50% in size; further: potency means the concentration at half of the fitted maximal effect
How it was run: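 Same-well viability: cells pre-incubated 5 h, dosed with compound plus 300 nM L165041, kept 17 h at 37 C, FRET substrate 2 h RT, then CellTiter-Glo 30 min RT and luminescence.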

[2] = molecular target: Peroxisome proliferator-activated receptor delta (Homo sapiens) (UniProt Q03181); assay: qHTS assay to identify small molecule antagonists of the peroxisome proliferator-activated receptor delta (PPARd) signaling pathway (AID 743215; active means well fitted inhibition curve with a large enough effect in the signal ratio in the repeat runs, not every such curve was filed as active; the % refers to the signal ratio;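 further: cells stimulated with agonist L165041 at 300 nM final during compound exposure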; further: potency means the concentration at half of the fitted maximal effect)
Peroxisome proliferator-activated receptor delta (Homo sapiens), sequence (Q03181 whole entry, looked up): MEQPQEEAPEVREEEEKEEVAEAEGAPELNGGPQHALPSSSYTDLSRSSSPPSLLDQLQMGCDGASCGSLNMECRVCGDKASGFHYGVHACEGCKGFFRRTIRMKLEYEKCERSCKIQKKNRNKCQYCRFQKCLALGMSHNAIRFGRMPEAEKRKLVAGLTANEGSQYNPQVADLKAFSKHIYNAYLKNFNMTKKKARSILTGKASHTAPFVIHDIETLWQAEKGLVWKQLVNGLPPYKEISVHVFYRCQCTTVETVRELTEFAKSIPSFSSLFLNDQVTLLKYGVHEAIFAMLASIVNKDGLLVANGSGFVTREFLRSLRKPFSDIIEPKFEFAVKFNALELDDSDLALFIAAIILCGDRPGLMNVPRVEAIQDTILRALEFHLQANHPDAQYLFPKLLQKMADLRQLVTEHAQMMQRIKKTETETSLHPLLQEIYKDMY
How it was run: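 HEK293H GeneBLAzer PPARd UAS-bla reporter cells; cpd + L165041 300 nM final, 17 h 37 C; LiveBLAzer B/G FRET substrate 2 h RT; fluorescence intensity read-out. Antagonist mode.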

[3] = qHTS assay to identify small molecule agonists of the farnesoid-X-receptor (FXR) signaling pathway - cell viability counter screen (AID 743218); further: nearly all actives have a fitted effect of over 45% in size; further: potency means the concentration at half of the fitted maximal effect
How it was run: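 Luminescence from CellTiter-Glo, read after 30 min at RT, reports viability of GeneBLAzer FXR-UAS-bla HEK 293T cells treated 16 h with compounds in the wells used for the beta-lactamase reporter.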

[4] = molecular target: Bile acid receptor (Homo sapiens) (UniProt Q96RI1); assay: qHTS assay to identify small molecule agonists of the farnesoid-X-receptor (FXR) signaling pathway (AID 743220; active means well fitted activation curve with a large enough effect in the signal ratio in the repeat runs, not every such curve was filed as active; the % refers to the signal ratio)
Bile acid receptor (Homo sapiens), sequence (Q96RI1 whole entry, looked up): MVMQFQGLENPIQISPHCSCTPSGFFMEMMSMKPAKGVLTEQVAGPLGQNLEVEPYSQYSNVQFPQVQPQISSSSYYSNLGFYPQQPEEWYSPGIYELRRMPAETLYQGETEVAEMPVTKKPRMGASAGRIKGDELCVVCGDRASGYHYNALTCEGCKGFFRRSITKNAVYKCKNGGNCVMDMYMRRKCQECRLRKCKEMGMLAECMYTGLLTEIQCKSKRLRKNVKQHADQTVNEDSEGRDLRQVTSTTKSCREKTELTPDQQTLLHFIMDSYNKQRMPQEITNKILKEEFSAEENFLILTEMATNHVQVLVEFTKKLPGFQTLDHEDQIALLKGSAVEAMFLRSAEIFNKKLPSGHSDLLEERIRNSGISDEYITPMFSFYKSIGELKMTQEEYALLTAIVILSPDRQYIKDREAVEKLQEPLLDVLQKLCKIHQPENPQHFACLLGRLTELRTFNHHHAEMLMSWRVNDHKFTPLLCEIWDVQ
How it was run: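 FXR-UAS-bla HEK 293T cells carrying a UAS-driven beta-lactamase reporter were plated for 5 h at 37C/5% CO2, then exposed to DMSO-dissolved Tox21 10K compounds for 16 h at 37C. A LiveBLAzer B/G FRET substrate was loaded for 2 h at room temperature before fluorescence reading.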

[5] = qHTS assay to identify small molecule agonists of the vitamin D receptor (VDR) signaling pathway - cell viability counter screen (AID 743224); further: nearly all actives have a fitted effect of over 50% in size; further: potency means the concentration at half of the fitted maximal effect
How it was run: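 Cytotoxicity counter screen: VDR-bla cells, 16 h compound exposure at 37C, 5% CO2; CellTiter-Glo luminescence, 30 min RT, same wells as bla read.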

[6] = molecular target: Bile acid receptor (Homo sapiens) (UniProt Q96RI1); assay: qHTS assay to identify small molecule antagonists of the farnesoid-X-receptor (FXR) signaling pathway (AID 743217; active means well fitted inhibition curve with a large enough effect in the signal ratio in the repeat runs, not every such curve was filed as active; the % refers to the signal ratio; further: potency means the concentration at half of the fitted maximal effect)
How it was run: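 Read-out: beta-lactamase FRET fluorescence (LiveBLAzer B/G substrate, 2 h, room temperature) in GeneBLAzer FXR-UAS-bla HEK 293T cells. Compounds were co-dosed with 50 uM chenodeoxycholic acid (final) and incubated 16 h at 37 °C.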

[7] = qHTS assay to identify small molecule antagonists of the farnesoid-X-receptor (FXR) signaling pathway - cell viability counter screen (AID 743221; active means well fitted cell-killing curve with a large enough effect in the repeat runs, not every such curve was filed as active; further: nearly all actives have a fitted effect of over 50% in size; further: potency means the concentration at half of the fitted maximal effect)
How it was run: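 FXR-UAS-bla HEK 293T cells were treated with test compounds plus chenodeoxycholic acid (50 uM final) for 16 h at 37 C. Cell viability in the same wells was then read as CellTiter-Glo luminescence after 30 min at room temperature.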

[8] = molecular target: Vitamin D3 receptor (Homo sapiens) (UniProt P11473); assay: qHTS assay to identify small molecule agonists of the vitamin D receptor (VDR) signaling pathway (AID 743222; calls by dose curve)
Vitamin D3 receptor (Homo sapiens), sequence (P11473 whole entry, looked up): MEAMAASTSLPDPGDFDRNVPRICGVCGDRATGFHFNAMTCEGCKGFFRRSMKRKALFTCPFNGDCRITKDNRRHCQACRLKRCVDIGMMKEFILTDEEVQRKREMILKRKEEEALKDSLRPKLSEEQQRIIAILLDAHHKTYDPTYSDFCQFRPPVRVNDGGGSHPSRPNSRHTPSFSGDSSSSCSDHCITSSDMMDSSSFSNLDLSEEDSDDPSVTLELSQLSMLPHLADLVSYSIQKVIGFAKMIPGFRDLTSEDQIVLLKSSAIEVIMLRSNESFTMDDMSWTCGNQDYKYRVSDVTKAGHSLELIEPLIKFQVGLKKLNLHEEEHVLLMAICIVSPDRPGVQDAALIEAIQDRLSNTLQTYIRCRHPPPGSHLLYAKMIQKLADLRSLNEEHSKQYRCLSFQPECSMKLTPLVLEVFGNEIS
How it was run: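 Beta-lactamase reporter readout (LiveBLAzer B/G FRET, 2 h RT) in VDR-bla cells after 16 h compound treatment at 37C, 5% CO2; cells pre-incubated 4 h before pin transfer of DMSO solutions.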

[9] = molecular target: Peroxisome proliferator-activated receptor delta (Homo sapiens) (UniProt Q03181); assay: qHTS assay to identify small molecule agonists of the peroxisome proliferator-activated receptor delta (PPARd) signaling pathway (AID 743212; calls by dose curve)
How it was run: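 Tox21 library screened in GeneBLAzer PPARd UAS-bla HEK293H cells. After compound treatment at 37 C, a FRET-based beta-lactamase substrate was applied for 2 h and fluorescence recorded.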

[10] = molecular target: Vitamin D3 receptor (Homo sapiens) (UniProt P11473); assay: qHTS assay to identify small molecule antagonists of the vitamin D receptor (VDR) signaling pathway (AID 743223; active means well fitted inhibition curve with a large enough effect in the signal ratio in the repeat runs, not every such curve was filed as active; the % refers to the signal ratio; further: potency means the concentration at half of the fitted maximal effect)
How it was run: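 VDR-bla cells were plated, incubated 4 h at 37C, then given compound and 1alpha,25-dihydroxyvitamin D3 (3 nM final). After 16 h at 37C, LiveBLAzer B/G FRET substrate was added for 2 h at room temperature and fluorescence read.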

Clc1nc(C(Cl)(Cl)Cl)c(Cl)c(Cl)c1Cl
Potency [1]: inactive | Potency [2]: inactive | Potency [3]: inactive | outcome [4]: inactive | Potency [5]: 49 µM (active)

CN[C@H]1CC[C@@H](c2ccc(Cl)c(Cl)c2)c2ccc(S(N)(=O)=O)cc21
Potency [1]: 12.3 µM (active) | Potency [2]: 34.7 µM (active) | Potency [6]: 49 µM (active) | Potency [3]: 13.8 µM (active) | Potency [7]: 24.5 µM (active) | outcome [8]: inactive | Potency [5]: 17.4 µM (active)

O=C1CCCCCCCCCCCCCC1
outcome [9]: inactive | Potency [1]: inactive | Potency [2]: inactive | Potency [3]: inactive | Potency [7]: inactive | outcome [8]: inactive | Potency [10]: inactive | Potency [5]: inactive

N#Cc1nc(Cl)c(Cl)c(Cl)c1Cl
Potency [1]: 15.5 µM (active) | Potency [2]: 7.76 µM (active) | Potency [3]: 13.8 µM (active) | outcome [8]: inactive | Potency [10]: 6.92 µM (active) | Potency [5]: 11 µM (active)

CC(O)(c1ccc(Cl)cc1)c1ccc(Cl)cc1
outcome [9]: inactive | Potency [1]: inactive | Potency [2]: inactive | Potency [6]: inactive | Potency [3]: inactive | outcome [4]: inactive | Potency [7]: inactive | outcome [8]: inactive

CN(C/C=C/c1ccccc1)Cc1cccc2ccccc12
outcome [9]: inactive | Potency [2]: inactive | outcome [4]: inactive | Potency [7]: inactive | Potency [5]: 26.6 µM (active)

CCCCCCCCCCCCCCCCCCNC(=O)OC1CCN(C(=O)OC[C@H](COC(=O)N(Cc2cccc[n+]2CC)C(=O)c2ccccc2OC)OC)CC1
outcome [9]: inactive | Potency [1]: 33.5 µM (active) | Potency [3]: 26.6 µM (active) | Potency [10]: inactive | Potency [5]: 26.6 µM (active)

O=C(N[C@H](CO)[C@H](O)c1ccc([N+](=O)[O-])cc1)C(Cl)Cl
outcome [9]: inactive | Potency [1]: inactive | Potency [3]: inactive

CCCCCCCCCCCCN1CCCC1=O
outcome [9]: inactive | outcome [8]: inactive | Potency [5]: 49 µM (active)

CN1CCN(CCCN2c3ccccc3Sc3ccc(Cl)cc32)CC1
outcome [9]: inactive | Potency [1]: 26.6 µM (active) | Potency [3]: 26.6 µM (active) | Potency [7]: 23.7 µM (active) | outcome [8]: inactive

CCCCCCCCOC(=O)c1cc(O)c(O)c(O)c1
outcome [9]: inactive | Potency [1]: 43.6 µM (active) | Potency [2]: 49 µM (active) | outcome [8]: inactive | Potency [10]: 54.9 µM (active) | Potency [5]: 24.5 µM (active)

O=C1CCC/C=C\CCCCCCCCCC1
outcome [9]: inactive | Potency [6]: inactive | Potency [3]: inactive | outcome [4]: inactive | Potency [7]: inactive | outcome [8]: inactive | Potency [10]: inactive

CCC(C)(C)c1ccc(CC(C)CN2C[C@@H](C)O[C@@H](C)C2)cc1 (some centres undefined)
outcome [9]: inactive | Potency [1]: inactive | Potency [2]: inactive | Potency [3]: inactive | Potency [7]: inactive | outcome [8]: inactive | Potency [10]: inactive

CCCCCCCC/C=C\CCCCCCCC(=O)N(CCO)CCO
Potency [1]: inactive | Potency [2]: inactive | Potency [6]: inactive | Potency [3]: 54.7 µM (active) | outcome [8]: inactive | Potency [10]: inactive | Potency [5]: 43.5 µM (active)

COc1c(Br)cc(Br)c(C)c1Br
Potency [1]: inactive | Potency [6]: inactive | Potency [3]: inactive | outcome [4]: inactive | Potency [7]: inactive | outcome [8]: inactive | Potency [5]: inactive

SC1CCCCC1
outcome [9]: inactive | Potency [1]: inactive | Potency [2]: inactive | Potency [3]: inactive | outcome [4]: inactive | outcome [8]: inactive | Potency [10]: inactive | Potency [5]: inactive

Cc1ccc(Cl)c(N)c1Cl
outcome [9]: inactive | Potency [7]: inactive | Potency [5]: 38.9 µM (active)

O=C1OC(O)C(C(Cl)Cl)=C1Cl (centres undefined)
outcome [9]: inactive | Potency [7]: inactive | outcome [8]: inactive

COc1cccc(-c2ccc(/C=C\CN3CCCCCC3)cc2Cl)c1
Potency [2]: inactive
